# DAX1 inh-1: inhibitors of DAX1 repression of SF-1 activated StAR promoter. HEK293T StAR-luciferase reporter, SF-1/DAX-1 repression relief. inhibition, % at 6.8 µM. hit rate 1.1% among 370,000;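 active means inhibition above the mean over all tested compounds plus 3 SD, cut at about 3.6% in these data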;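 further: 0% = DAX-1 cells with DMSO and 100% = cells lacking DAX-1 with DMSO; higher inhibition means more luminescence from relief of DAX-1 repression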
# DAX1 inh-2: inhibits human nuclear receptor DAX1; inhibition, % at 6.75 µM; P51843; HEK293 Gal4-DAX1 luciferase reporter, luminescence; AID 504766; hit rate 0.99% among 340,000;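 active means inhibition above the mean over all tested compounds plus 3 SD, cut at about 4.2% in these data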;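 further: 0% = DAX1-transfected cells with DMSO and 100% = empty-vector control cells with DMSO; inhibition shows as a rise in luminescence from relieved DAX1 repression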
# Target sequence (P51843 207-470 limits assumed): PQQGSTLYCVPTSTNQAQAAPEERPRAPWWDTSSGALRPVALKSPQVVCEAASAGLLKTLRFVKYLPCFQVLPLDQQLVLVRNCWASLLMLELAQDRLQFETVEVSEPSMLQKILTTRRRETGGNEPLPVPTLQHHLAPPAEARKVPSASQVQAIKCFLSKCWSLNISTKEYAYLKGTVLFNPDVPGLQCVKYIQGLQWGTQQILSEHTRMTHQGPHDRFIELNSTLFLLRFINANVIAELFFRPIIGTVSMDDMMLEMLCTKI
# ssDAF12 agonist: activators of S. stercoralis DAF-12 nuclear receptor. HEK293 ssDAF-12/GRIP1 lit1-tk-luc reporter, luminescence; % of 3 µM dafachronic acid response. hit rate 1% among 370,000. AID 652126. activation, % at 6.8 µM;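 active means activation above the mean over all tested compounds plus 3 SD, cut at about 0.9% in these data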;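 further: 0% = DMSO-only wells and 100% = 3 µM delta7-dafachronic acid wells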
# hcDAF12 agonist: activates DAF-12 receptor from parasite H. contortus. hit rate 1.4% among 370,000. AID 652067. activation, % at 6.8 µM. HEK293 hcDAF-12 lit1-tk-luc reporter, luminescence; 0% DMSO, 100% Δ7-dafachronic acid;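 active means activation above the mean of all tested compounds plus 3 SD, cut at about 5.5% in these data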;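 further: 100% = response to 3 µM Δ7-dafachronic acid high control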
# hgDAF-12 ag: activates the H. glycines DAF-12 receptor ligand-binding domain; HEK293 GAL4-hgDAF12 UAS-luciferase reporter, agonist luminescence; normalized to butyrate control; activation, % at 6.8 µM; hit rate 1.8% among 370,000;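 active means activation above a cutoff set at the mean of all screened compounds plus 3 SD, cut at about 10% in these data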;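 further: 0% = DMSO wells and 100% = sodium butyrate wells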
# AHR act: human AHR activation; AID 2796; AHR-responsive luciferase reporter cells, luminescence; activation, % at 5 µM; hit rate 2.5% among 320,000; in the data active means activation above about 47%;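 further: 0% = vehicle wells and 100% = reference agonist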
# An asterisk follows results filed as active; . = no result shown. An excerpt weighted towards active compounds, which were near 5.7% of everything screened.
SMILES,DAX1 inh-1,DAX1 inh-2,ssDAF12 agonist,hcDAF12 agonist,hgDAF-12 ag,AHR act
O=C(Cn1c(=O)cnc2ccccc21)N1CCCc2ccccc21,0,0,-1,2,1,14
CCN(CC(=O)Nc1ccc(OC)cc1)C(=O)c1oc2c(Cl)cccc2c1C,0,-1,1,4,1,53*
O=C(NCCC1=CCCCC1)c1ccc(CN2CCOCC2)cc1,2,3,0.9*,5,7,7
COc1cc(Cl)c(C)cc1NC(=O)c1cccc(OC)c1OC,1,0,-1,0,11*,58*
CS(=O)(=O)NN1C(=O)c2ccccc2NC1c1c[nH]c2ccccc12 (configuration not stated),0,0,0,6.2*,3,45
FC(F)(F)c1nnc(-c2ccccc2)nc1N1CCOCC1,-1,-1,-2,0,-2,53*
CCCCn1c(SCC(=O)c2ccc3c(c2)OCCO3)nnc1-c1ccoc1C,-1,-1,-2,0,-4,2
Cc1ccccc1C(=O)NC(=S)NCc1ccccc1,0,2,-1,0,-1,3
CC(=O)NCCN=Cc1sc2ccccc2c1O,0,2,0,1,1,15
Cc1cc(NS(=O)(=O)c2ccc(NC(=O)c3cnc4sccn4c3=O)cc2)nc(C)n1,1,0,-1,0,4,-1
Cc1cc(C)nc(SCC(=O)c2c(N)n(C)c(=O)n(C)c2=O)n1,0,1,-2,0,1,50*
COc1ccc(S(=O)(=O)N(C)CC(=O)N2CCCCCC2)cc1,0,1,-1,-3,0,12
C(=N\Nc1nc2ccccc2[nH]1)/c1cccc2nccnc12,-1,.,-1,2,1,27
Cc1csc2ncc(C(=O)Nc3ccc(C(F)(F)F)cc3)c(=O)n12,0,3,0,3,-1,58*
CCCCC(=O)N/C(N)=N/c1nc2ccccc2o1,1,16*,0,1,12*,2
O=[N+]([O-])c1ccc(O)c(/C=N/n2c(CO)nc3ccccc32)c1,1,0,-2,1,-1,6
COc1cccc(C2NC(=O)CCC2[N+](=O)[O-])c1OC (configuration not stated),0,2,-1,-2,-2,0
CC(C)C(NC(=O)/C=C/c1ccc(F)cc1)C(C)C,0,0,-1,-1,-1,3
COc1ccccc1C(=O)Nc1ccc(NC(=O)C2CCCCC2)nc1,0,0,-1,-4,-1,5
CCCC(=O)NC(=S)Nc1ccc(NC(=O)c2cccs2)cc1,0,0,-1,-2,-1,1
COC(=O)c1[nH]c2ccc(Br)cc2c1NC(=O)CN1CCCc2ccccc21,0,-2,-1,1,-3,48*
Cc1cc(N/C=C\c2nnnn2-c2ccccc2)no1,-1,1,0,1,6,69*
Cc1ccc(-n2nnnc2SCn2nnc3ccccc3c2=O)cc1,0,2,0,1,13*,9
Cc1ccc2nc(NNC(=O)c3ccc4c(c3)OCCO4)sc2c1,0,0,0,3,0,48*
CCc1ccc(C2C3=C(CCCC3=O)OC3=C2C(=O)CCC3)cc1,0,-1,-1,-1,1,-2
SMILES,DAX1 inh-1,DAX1 inh-2,ssDAF12 agonist,hcDAF12 agonist,hgDAF-12 ag,AHR act
Fc1ccccc1CN1CCC(Cc2ccccc2)CC1,0,-1,0,-1,2,2
O=C(NC(=S)NCc1cccnc1)c1ccccc1F,0,4,-1,-2,0,20
FC(F)(F)c1nnc(-c2ccccc2)nc1Sc1ccc(Cl)cc1,-1,1,-1,-1,2,-1
Cc1nn(CC(=O)NCCCN2CCCCC2)c(=O)c2cccn12,0,0,-1,3,0,2
Cc1c(NC(=O)c2ccc(NC(=O)C3CC3)cc2)cccc1C(=O)O,-1,0,-1,-2,-2,-6
CC(=O)OC1CCC2C3CCc4cc(OP(=O)(N5CC5)N5CC5)ccc4C3CCC12C (configuration not stated),-1,2,-1,2,1,.
CCNC(=S)N(Cc1ccco1)Cc1cc2cc3c(cc2[nH]c1=O)OCCO3,1,0,-1,1,1,71*
CC(SCC(=O)O)c1nc2ccccc2[nH]1 (configuration not stated),0,1,1.0*,0,3,4
CCN(CC)c1ccc2c(cc1=O)[C@@H](NC)CCc1cc(OC)c(OC)c(OC)c1-2,0,-1,-1,-2,-6,3
CC(=O)Nc1ccc(S(=O)(=O)N2CCN(c3ncccn3)CC2)cc1,-1,6.0*,-2,0,1,1
CCN(C(=O)CSc1nnnn1-c1ccc(Cl)cc1)C1CCS(=O)(=O)C1 (configuration not stated),4.0*,1,-1,0,-1,1
S=C(Nc1ccccc1Cl)N1CCC(c2ccccc2)C1 (configuration not stated),2,4.6*,-1,2,11*,6
O=c1[nH]c(S)c(/C=C2\C=Nc3ccccc32)s1,0,.,1.2*,4,2,57*
Cc1cc(C)nc(/N=C(\N)Nc2ccc(-c3ccccc3)cc2)n1,-2,-4,-3,-5,-6,31
O=c1[nH]cc(COCC(F)CCl)c(=O)[nH]1 (configuration not stated),0,-1,-1,-2,0,-2
Cc1cc(OCC(=O)Nc2ccccn2)c2c(C)c(C)c(=O)oc2c1,-1,2,-1,3,3,3
CC1Sc2n(c3ccccc3[n+]2C)N=C1c1ccccc1 (configuration not stated),-2,-1,-2,-3,-8,74*
Cc1cc(C(=O)N2CCc3c([nH]c4ccccc34)C2c2cccc(Cl)c2)nn1C (configuration not stated),0,1,-1,2,4,41
O=C(NNC(=S)NC(=O)c1ccccc1)c1ccc(O)cc1,0,0,-1,1,1,1
Cn1c(O)c(N=Nc2ccc(F)cc2)c2ccccc21,0,-1,0,5.6*,2,44

# Bioassay records from PubChem BioAssay.
